Data reported in PubChem BioAssay AID1053117 (Broad Institute, 2014).
Results with a measured potency or affinity are listed apart. Active and inactive are the calls of the source.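 The calls were made as follows: active = compounds lowering cell ATP signal with a fitted half-effect dose at most twice the top valid dose; inconclusive = flat curve with 30 to 70% signal loss, or bad fit; inactive = wrong direction, flat within 30%, or weaker than limit.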

Experiment: HEK293 cell cytotoxicity, dose response, cytotoxicity control, cherry-picks, set 5 (AID 1053117);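 also: more negative means greater loss of ATP signal and more cytotoxicity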
Details: HEK293T viability, CellTiter-Glo ATP luminescence, 72 h; series mostly up to 26 µM; activity change, negative = cytotoxicity: at the top concentration

Row | Compound | activity change, negative = cytotoxicity
1 | C[C@@H]1CN([C@@H](C)CO)C(=O)c2cc(-c3ccccc3)cnc2O[C@H]1CN(C)C(=O)c1cccc(F)c1 | -16.9% (inactive)
2 | C[C@H](O)C#Cc1ccc2c(c1)O[C@H](CN(C)C)[C@@H](C)CN([C@@H](C)CO)S2(=O)=O | -12.8% (inactive)
3 | CCN(Cc1ccncc1)C(=O)c1ccc2c(c1)S(=O)(=O)c1ccccc1C2=O | -29.1% (inactive)
4 | O=C(c1cccnc1)N1C[C@@H]2[C@H](c3ccccc31)[C@H](CO)N2CC1CCCC1 | -19.3% [at 23.5 µM] (inactive)
5 | COCC(=O)Nc1ccc2c(c1)C(=O)N(C)[C@H]1CC[C@@H](CC(=O)NCc3ccccc3Cl)O[C@H]1CO2 | 0.812% (inactive)
6 | c1ccc2[nH]c(SCc3cn4cccnc4n3)nc2c1 | 8.44% (inactive)
7 | Cc1ccn2cc(-c3ccc(NC(=O)c4ccco4)cc3)nc2c1 | -18.1% (inactive)
8 | O=C(c1cccnc1)N1C[C@H]2[C@@H](c3ccccc31)[C@@H](CO)N2CC1CCCC1 | -16% (inactive)
9 | CC(C)(C)[S@](=O)N1Cc2cc(C(=O)NCc3ccccc3F)nc(-c3cccc(-c4cncnc4)c3)c2[C@@H]1CCO | 0.126% (inactive)
10 | CSc1ccccc1C(=O)C1CCCN(C(=O)CCc2cccnc2)C1 (stereo not drawn) | -14.4% (inactive)
11 | O=S(=O)(c1ccccc1F)N1CC[C@@H]2[C@H]1c1cc(-c3cccc(F)c3)ccc1N[C@@H]2CO | -2.3% (inactive)
12 | CCC(C)(C)NC(=O)C(OC(=O)c1ccco1)c1ccccc1OC (stereo not drawn) | -3.73% (inactive)
13 | COCC(=O)Nc1ccc2c(c1)C(=O)N(C)[C@@H]1CC[C@H](CC(=O)NCc3ccccc3Cl)O[C@@H]1CO2 | -5.74% (inactive)
14 | COc1cccc(CN2CCN(C(=O)c3ccc(-c4ccccc4)cc3)CC2)c1OC | -10.4% (inactive)
15 | O=C(CCNS(=O)(=O)c1cccc2nonc12)NC1CCCc2ccccc21 (stereo not drawn) | 10.6% (inactive)
16 | Cc1oc2ccc(O)cc2c1C(=O)c1ccc(Br)cc1 | -12.3% (inactive)
17 | COC(=O)C[C@H]1CC[C@H]2[C@H](COc3ccc(NC(=O)Cc4cccs4)cc3C(=O)N2C)O1 | -8.78% (inactive)

Row | Compound | activity change, negative = cytotoxicity
18 | C[C@H](O)C#Cc1ccc2c(c1)O[C@H](CN(C)C)[C@H](C)CN([C@@H](C)CO)S2(=O)=O | -0.553% (inactive)
19 | N#Cc1ccc(-c2ccc3c(c2)[C@@H]2[C@@H](CCN2S(=O)(=O)c2cccc(F)c2)[C@@H](CO)N3)cc1 | -14.5% [at 23.5 µM] (inactive)
20 | COCC(=O)Nc1ccc2c(c1)C(=O)N(C)[C@H]1CC[C@H](CC(=O)NCc3ccccc3Cl)O[C@H]1CO2 | -4.9% (inactive)
21 | O=C(CN1CCCC1)Nc1ccc(Oc2ccc(NC(=O)CN3CCCC3)cc2)cc1 | -22.4% (inactive)
22 | O=S(=O)(c1ccccc1F)N1CC[C@@H]2[C@H](CO)Nc3ccc(-c4cccc(F)c4)cc3[C@@H]21 | -20.6% (inactive)
23 | CCOC(=O)C1=C(C)Nc2nc3ccccc3n2C1c1ccncc1 (stereo not drawn) | -6.47% (inactive)
24 | COCC(C)n1c(SCc2nc(N)nc(Nc3ccccc3C)n2)nc2ccccc2c1=O (stereo not drawn) | 0.498% (inactive)
25 | CN(C)C(=O)c1ccc(-c2ccc3c(c2)[C@@H]2[C@@H](CCN2C(=O)c2ccc(F)cc2)[C@@H](CO)N3C)cc1 | -10.4% (inactive)
26 | Cc1ccc(Nc2nnc(SCc3ccccc3)s2)cc1 | -6.05% (inactive)
27 | Nc1nc(-c2cc3c(cc2Cl)OCCO3)cs1 | -9.84% (inactive)
28 | O=c1c2cc(N3CCOCC3)ccc2[nH]c(=S)n1Cc1ccc(Cl)cc1 | -22.5% (inactive)
29 | COC(=O)c1cn(CC(=O)NCc2ccco2)c2ccccc12 | -15.6% (inactive)
30 | Cc1cc(C)c(S(=O)(=O)Nn2cnnc2)c(C)c1 | -20.2% (inactive)
31 | CCN1CCN(C(c2ccccc2)c2nnnn2Cc2ccccc2)CC1 (stereo not drawn) | -11.2% (inactive)
32 | CC(C)C(=O)Nc1ccc2c(c1)C(=O)N(C)[C@@H]1CC[C@H](CC(=O)O)O[C@@H]1CO2 | -14.7% [at 23.5 µM] (inactive)
33 | C[C@H](CO)N1C[C@H](C)[C@@H](CN(C)Cc2ccc(-c3ccccc3)cc2)Oc2ccc(NC(=O)CCCN(C)C)cc2C1=O | -13.9% (inactive)
